# PAFAH1B3 FP inh – blocks human PAF acetylhydrolase 1B catalytic subunit 3. Q15102. recombinant PAFAH1B3, FP-rhodamine probe, fluorescence polarization. inhibition, % at 3.39 µM. 340,000 tested, 0.28% active;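 active means inhibition above the screen-wide average of all tested compounds plus 3 SD, cut at about 25% in these data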
# pPAFAH FP inh – inhibitors of human plasma PAF acetylhydrolase (pPAFAH); 330,000 tested, 1.5% active; recombinant pPAFAH, FP-rhodamine probe fluorescence polarization; Q13093; inhibition, % at 3.39 µM;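 active means inhibition above the mean inhibition across the screen plus 3 SD, cut at about 25% in these data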;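 further: inhibitors block binding of the rhodamine activity-based probe so polarization drops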
# PP1 inh – PP1-alpha (human) inhibition in PP5 counter-screen; P62136; purified PP1alpha, OMFP fluorescence; inhibition, % at 6.7 µM; 320,000 tested, 0.9% active;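 active means inhibition above the mean inhibition of all tested compounds plus 3 SD, computed separately for each screening campaign, cut at about 15% in these data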
# Target sequence (P62136 whole entry, looked up): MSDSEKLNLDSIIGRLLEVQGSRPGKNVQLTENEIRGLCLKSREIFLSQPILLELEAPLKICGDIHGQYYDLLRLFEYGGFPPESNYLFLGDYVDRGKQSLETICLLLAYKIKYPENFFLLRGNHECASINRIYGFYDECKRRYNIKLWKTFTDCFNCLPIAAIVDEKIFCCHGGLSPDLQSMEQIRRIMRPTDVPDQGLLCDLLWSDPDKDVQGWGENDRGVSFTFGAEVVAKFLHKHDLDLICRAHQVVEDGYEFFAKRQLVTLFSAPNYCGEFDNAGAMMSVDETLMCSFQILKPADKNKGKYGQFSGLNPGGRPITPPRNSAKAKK
# PAFAH1B2 inh – inhibitors of human PAFAH1B2; 340,000 tested, 1.2% active; inhibition, % at 3.39 µM; recombinant PAFAH1B2, FP-rhodamine activity probe, fluorescence polarization; P68402;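 active means inhibition above the mean of all tested compounds plus 3 SD, cut at about 24% in these data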
# Target sequence (P68402 whole entry, looked up): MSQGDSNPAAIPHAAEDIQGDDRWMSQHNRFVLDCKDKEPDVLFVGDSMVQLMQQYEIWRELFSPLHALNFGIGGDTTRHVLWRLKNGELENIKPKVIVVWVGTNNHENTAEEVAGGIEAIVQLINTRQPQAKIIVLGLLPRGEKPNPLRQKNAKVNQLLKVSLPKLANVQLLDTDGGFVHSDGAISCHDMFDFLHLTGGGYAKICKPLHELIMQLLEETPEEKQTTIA
# PAFAH2 FP inh – PAFAH2 (human) inhibition; AID 492956; 340,000 tested, 0.99% active; Q99487; recombinant PAFAH2, FP-rhodamine activity probe, fluorescence polarization; inhibition, % at 3.39 µM;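 active means inhibition above the mean over all tested compounds plus 3 SD, cut at about 30% in these data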;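 further: inhibitors block probe labeling of enzyme so polarization drops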
# PP5 inh – blocks human protein phosphatase 5 activity | P53041 | purified PP5c, OMFP substrate fluorescence | inhibition, % at 6.7 µM | 320,000 tested, 0.18% active;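 active means inhibition above the campaign's mean inhibition across all tested compounds plus 3 SD, cut at about 9.5% in these data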
# A number is an active result; - = inactive; . = no result given. This is a sample that favours compounds with a hit; in the whole collection about 3.4% have one here.
SMILES,PAFAH1B3 FP inh,pPAFAH FP inh,PP1 inh,PAFAH1B2 inh,PAFAH2 FP inh,PP5 inh
Cc1cccc2c1NC(=O)C2(c1ccc(O)cc1)c1ccc(O)cc1,-,-,-,-,-,-
CCCn1cc2c(c1-c1ccc(C)cc1)c(=O)n(C)c(=O)n2C,-,-,-,-,-,-
Cc1nc2c(C(=O)NCCC(C)C)c[nH]n2c(=O)c1Cc1ccccc1F,-,30.8,15.5,-,-,-
Oc1c(N=Nc2ccc(F)cc2)ccc2ccccc12,-,-,-,-,-,-
COc1ccc(C[C@H]2CN3C(=NC[C@@H]3C(C)C)N2C[C@H](C)NC(=O)c2ccc(C)c(Br)c2)cc1,-,-,-,-,-,-
CCn1c(=O)c(C(=O)CN2c3ccccc3CC2C)c(N)n(Cc2ccccc2)c1=O (configuration not stated),-,-,16,-,-,-
CN(CCc1ccccn1)C(=O)CCC1CCCN(C(=O)NC2CCCCC2)C1 (configuration not stated),-,-,-,-,-,-
Cc1cc2c(=Cc3ccc(N(C)C)cc3)c3ccccc3n2[n+]1C,-,.,.,-,-,.
N#C/C(=C\c1cc(Cl)c(OCc2ccc(Cl)cc2)c(Cl)c1)C(N)=O,.,-,-,.,.,-
COc1ccc(CNC(=O)COC(=O)c2ccc(C(=O)c3ccccc3)cc2)cc1,-,31,.,-,-,.
CN(Cc1ccccc1)C(=O)CN1CCN(S(=O)(=O)c2ccc(Cl)c(Cl)c2)CC1,-,-,-,30,-,-
Cc1[nH]nc2c1C(c1ccc(Cl)cc1)C(C#N)=C(N)O2 (configuration not stated),-,-,-,28,-,-
CCN(C(=O)CSc1nc2cc(S(=O)(=O)N(CC)CC)ccc2o1)C1CCS(=O)(=O)C1 (configuration not stated),-,-,-,-,-,-
O=C(Nc1ccc(-n2nncc2-c2ccco2)cc1)c1cc2ccccc2oc1=O,-,-,29,-,-,-
Cc1ccc(Nc2nc(-c3c(C)nc4ccccn34)cs2)cc1,-,28,-,-,-,-
CC(=O)NC(Cc1c[nH]c2ccccc12)C(=O)OCC(=O)N1CCN(S(=O)(=O)c2ccc(Cl)cc2)CC1 (configuration not stated),-,.,.,88,-,.
COc1cccc(C(=O)N(Cc2ccco2)Cc2cc3cccc(C)c3[nH]c2=O)c1,-,25,-,-,-,-
CC(C)(C)OC(=O)N1CCCC(C(=O)Nc2ccc(C(=O)NCc3ccccc3)cc2)C1 (configuration not stated),-,.,.,-,-,.
CCCCCn1c(N2CCC(Cc3ccccc3)CC2)nc2c1c(=O)[nH]c(=O)n2C,-,-,16,-,-,-
O=C(NC1CC1)C1CCN(c2ncccn2)CC1,-,-,-,-,-,-
Cc1ccc(CN(C(=O)Cn2nnc3ccccc32)C(C(=O)NCc2ccco2)c2cccs2)cc1 (configuration not stated),-,-,16.6,-,-,-
COCCCNC(=O)COC(=O)c1ccc(-c2nc3ccccc3s2)s1,-,28,-,-,-,-
COc1ccc(OC2CCN(S(=O)(=O)c3ccccc3)CC2)cc1,-,-,-,-,-,-
CCC(C)(C)C1CCc2c(sc(NC(=O)c3ccccc3C(=O)O)c2C#N)C1 (configuration not stated),-,32,-,67,-,-
O=c1cc(-c2ccc(O)cc2)oc2c(C3O[C@H](CO)[C@@H](O)[C@H](O)[C@H]3O)c(O)cc(O)c12 (some centres not stated),-,-,-,-,-,-
SMILES,PAFAH1B3 FP inh,pPAFAH FP inh,PP1 inh,PAFAH1B2 inh,PAFAH2 FP inh,PP5 inh
COC(=O)CCCN1C(=O)NC(c2ccc(-c3ccccc3)cc2)C(C(=O)OCc2ccccc2)=C1C (configuration not stated),-,27,.,-,-,.
NC(=S)Cc1nc(-c2ccc(Cl)cc2)cs1,-,25,-,-,-,-
Cc1cccc(NS(=O)(=O)c2ccc(C(=O)N3CC(C)OC(C)C3)cc2)c1C (configuration not stated),-,28.6,-,-,-,-
CC1(OC(=O)c2cnc3ccccc3n2)C(=O)C=C2C=C(c3ccc(C#N)cc3)OC=C2C1=O (configuration not stated),.,-,-,.,.,-
O=C(CCN1C(=O)/C(=C/c2ccccc2Cl)SC1=S)Nc1cccnc1,-,-,15,-,-,-
O=c1c2ccccc2ncn1CCCSc1ccccc1,-,-,-,-,-,-
O=C(COC(=O)COc1ccc(Br)cc1)NC1CCCCCC1,-,-,-,-,-,-
CSc1cccc(NC(=O)/C=C/c2ccco2)c1,-,25,-,-,-,-
CCOC(=O)C1=C(C)N=c2s/c(=C\c3ccc(OCC(=O)O)cc3)c(=O)n2C1c1ccccc1OC (configuration not stated),-,-,-,-,-,-
Cc1ccc(CC2CC(=O)N(c3cc(Cl)ccn3)C2=O)cc1 (configuration not stated),-,-,-,-,-,-
CCN(Cc1ccccc1)c1ccc(/C=N/NC(=S)NC(C)C)cc1,-,-,-,26,-,-
CC(=O)Nc1cccc(C(=O)N/N=C/c2c[nH]c3ccccc23)c1,-,-,-,-,-,-
CCCCn1c(N)c(N(CCOC)C(=O)COC(=O)c2ccccc2NCCO)c(=O)[nH]c1=O,-,.,.,-,-,.
CCCOc1ccc(/C=N/NC(=S)Nc2ccccc2[N+](=O)[O-])c(O)c1,.,-,15,.,.,-
O=C(NCc1ccc(F)cc1)C1CCN(S(=O)(=O)c2ccc(Br)s2)CC1,-,-,-,25,-,-
CN(C)c1ccc(C(=O)OCC(=O)Nc2cccc(S(=O)(=O)N3CCCC3)c2)cc1,-,27,.,-,86,.
O=c1oc(-c2cccs2)nc2sc3c(c12)CCCCC3,-,-,-,-,-,-
COCCN(C(=O)CCc1ccccc1OC)c1nnc(-c2cccnc2)s1,-,25,-,-,-,-
Nc1ccccc1NC(=O)CCn1c(=S)[nH]c2ccccc2c1=O,-,-,-,-,-,-
O/N=C/c1ccc2ccccc2c1,-,-,-,50.2,-,-
COCCCNC(=O)c1ccc2c(=O)n(Cc3ccc4c(c3)OCO4)c(=S)[nH]c2c1,-,-,16.8,-,-,-
Cc1ccc(N2C(=O)CC(Sc3nc4ccccc4o3)C2=O)cc1Cl (configuration not stated),-,-,-,30,-,-
CSCCC(NS(=O)(=O)c1ccc(Cl)cc1)C(=O)OCc1cccc(Cl)c1 (configuration not stated),-,-,-,33,-,-
COc1cc(S(=O)(=O)Nc2ccc(C)cc2)ccc1NC(=O)c1ccncc1,-,33.9,-,-,-,-
O=C1CCC/C1=c1\s/c(=C/c2cccnc2)c(=O)n1-c1ccccc1,-,.,.,-,-,.
Cc1ccc(-c2nc(COC(=O)C3=NN(c4ccccc4)C(=O)CC3)cs2)cc1,-,-,-,-,-,-
Cc1ccc(NC(=O)CCCCCN2C(=O)[C@@H]3Cc4ccccc4CN3C2=O)cc1,-,-,-,28,-,-
COc1ccccc1NC(=O)COC(=O)c1c[nH]c2ccccc12,-,-,-,-,-,-
COc1ccc2oc(=O)c(C(=O)NCC3CCCO3)cc2c1 (configuration not stated),-,-,-,-,-,-

# High-throughput results deposited in PubChem BioAssay by The Scripps Research Institute Molecular Screening Center.
